Several values for one entry are separate records, joined by “and”; a condition that tells them apart may be missing. Equal values may be shown once. Results filed as inconclusive are left out. Unmarked numbers belong to inactive results. Activity calls are given as the source filed them. The call rests on the fitted dose curve; in most records, active means well fitted curve in the direction sought with a large enough effect; inconclusive means small, poorly fitted or top-dose-only effect, or another doubt; inactive means no such curve, though single readings can be large; an effect the other way counts as inactive or inconclusive.

Experiment [1] is described as follows: Viability qHTS for spleen associated tyrosine kinase inhibitor (SYKi) drug resistant MV4-11 cells (AID 1963824). Further: nearly all actives have a fitted effect of over 35% in size. In outline:
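CellTiter-Glo luminescence, read 10 min after reagent addition, reports viability after a 72 hr compound exposure. Cells are an MV4-11 line made resistant to SYK inhibition, seeded at 500 per well onto compound-containing plates.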

Experiment [2] can be described thus: Quantitative highthroughput screen to assess conditional lethalithy of NOMO1 cells grown in RPMI1640 with untreated serum (RPMI+s) (AID 1963876). Further: nearly all actives have a fitted effect of over 35% in size.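 On Viability: 100% = DMSO wells and 0% = empty wells without cells.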 The method in brief:
(§1)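 Each medium arm—HPLM with 10% dialyzed FBS, or RPMI1640 with 5 mM glucose and 10% untreated or dialyzed FBS—was screened against an 11-point, 3-fold compound titration for 48 h at 37 °C, with CellTiter-Glo luminescence as endpoint.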

A short description of experiment [3]: Quantitative highthroughput screen to assess conditional lethalithy of NOMO1 cells grown in RPMI1640 with dialyzed fetal bovine serum (RPMI+ds) (AID 1963877). Further: nearly all actives have a fitted effect of over 30% in size.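 On Viability: series mostly up to about 46 µM; 100% = DMSO control wells and 0% = empty wells.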 In outline: as §1
Experiment [4] is described as follows: Quantitative highthroughput screen to assess conditional lethalithy of NOMO1 cells grown in Human Plasma-Like Medium with dialyzed fetal bovine serum (HPLM+ds) (AID 1963878). Further: nearly all actives have a fitted effect of over 35% in size.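 On Viability: 100% = DMSO wells and 0% = empty wells on each plate.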 The method in brief:
as §1

Experiment [5] is described as follows: Quantitative highthroughput screen to assess conditional lethalithy of P12 Ichikawa cells grown in Human Plasma-Like Medium with dialyzed fetal bovine serum (HPLM+ds) (AID 1963879). Further: nearly all actives have a fitted effect of over 35% in size. On Viability: series mostly up to about 46 µM. The settings on record: Potency: viability. The method in brief: as §1
Experiment [6] in a line: Quantitative highthroughput screen to assess conditional lethalithy of P12 Ichikawa cells grown in RPMI1640 with dialyzed fetal bovine serum (RPMI+ds) (AID 1963880). Further: nearly all actives have a fitted effect of over 35% in size.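 On Viability: 100% = DMSO wells and 0% = empty wells on each plate.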 Conditions: Potency: P12-Ichikawa viability. The method in brief:
as §1

Experiment [7] is described as follows: Quantitative highthroughput screen to assess conditional lethalithy of P12 Ichikawa cells grown in RPMI1640 with untreated serum (RPMI+s) (AID 1963881). Further: nearly all actives have a fitted effect of over 35% in size.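 On Viability: series mostly up to about 46 µM; 100% = DMSO wells and 0% = empty wells without cells.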 Conditions: Potency: viability. The method in brief: as §1
The nature of experiment [8]: Quantitative highthroughput screen to assess conditional lethalithy of SEM cells grown in Human Plasma-Like Medium with dialyzed fetal bovine serum (HPLM+ds) (AID 1963882). Further: nearly all actives have a fitted effect of over 35% in size. On Viability: series mostly up to about 46 µM. The method in brief: as §1
Experiment [9] can be described thus: Quantitative highthroughput screen to assess conditional lethalithy of SEM cells grown in RPMI1640 with unreated serum (RPMI+s) (AID 1963883). Further: nearly all actives have a fitted effect of over 35% in size.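 On Viability: 100% = DMSO wells and 0% = empty wells without cells.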 In outline: as §1
Experiment [10] is described as follows: Quantitative highthroughput screen to assess conditional lethalithy of SEM cells grown in RPMI1640 with dialyzed fetal bovine serum (RPMI+ds) (AID 1963884). Further: nearly all actives have a fitted effect of over 35% in size.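 On Viability: series mostly up to about 46 µM; 100% = DMSO control wells and 0% = empty wells without cells.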 In outline: as §1
Experiment [11] is described as follows: Cellular viability qHTS for adrenocortical cancer (ACC) cell line SW-13 (AID 1963989). Further: nearly all actives have a fitted effect of over 65% in size.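 On activity (max response): cells grown in serum-free medium with ITS supplement; on the % scale 0 is the no-effect control and ±100 the full control effect.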 Conditions: SW-13 ACC cells viability, CellTiter-Glo, 48 h; activity (max response): hits give low values. The method in brief: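 IC50 and maximal-response values come from four-parameter logistic fits of titration data. SW-13 cells in serum-free medium received compounds (up to 46 uM final) for 48 h before CellTiter-Glo luminescence.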

A short description of experiment [12]: Cellular viability qHTS for adrenocortical cancer (ACC) cell line NCI-H295R (AID 1963990). Further: nearly all actives have a fitted effect of over 60% in size. In outline: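 Adrenocortical carcinoma cells, suspended at 300 000 cells/mL in serum-free DMEM plus ITS, rested overnight before pin transfer of compound. After two days' incubation, ATP-dependent luminescence was recorded and curve-fitted.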
A general note: qHTS replaces the single test concentration by a dilution series.
Potency means the concentration at half of the fitted maximal effect.

In the case of `Nc1nccc(-c2ccc3noc(-c4ccc(Cl)cc4)c3c2)n1`, the Potency in [1] was 8.33 µM (active). Moreover, the Potency result in experiment [2], in experiment [3], in experiment [4], in experiment [5], in experiment [6] and in experiment [7] was “inactive” each time. The Potency entry in [8], in experiment [9], in experiment [10] and in experiment [12] was “inactive” each time. For the same molecule, the activity (max response) in [11] is -6.01%.
As for `COC(=O)C[C@H]1C(C)(C)[C@H](OC(C)=O)C2CC3=C4CC(=O)O[C@@H](c5ccoc5)[C@]4(C)CCC3[C@@]1(C)C2=O` (some centres undefined), the Potency in [1] was 3.55 µM (active).
Still for that read-out and setting: the result for `CC(C)Oc1ccc(-c2cnc3c(-c4ccnc5ccccc45)cnn3c2)cc1` reads 4.11 µM (active); that for `O=Nc1c(-c2c(O)[nH]c3ccc(F)cc23)[nH]c2ccccc12`, 0.058 µM (active).
On to `CC(C)c1ccccc1Cc1cc(C(=O)Nc2ccc(S(=O)(=O)c3ccccc3C(C)(C)C)cc2)c(O)c(O)c1O`, for which the Potency in experiment [1] is 7.42 µM (active). In addition, the Potency result in experiment [2], in experiment [3], in experiment [4], in experiment [5], in experiment [6] and in experiment [7] was “inactive” each time. Further, the Potency result in [8] and in experiment [9] was “inactive” throughout.
Take `CC(=O)C=C=C1C(C)(C)CC(O[C@@H]2O[C@H](CO)[C@@H](O)[C@H](O)[C@H]2O)CC1(C)O` (some centres undefined): the Potency result in [1] is “inactive”.
Consider `C[C@]12CC[C@@H]3c4ccc(O)cc4C[C@@H](CCCCCCCCCS(=O)CCCC(F)(F)C(F)(F)F)[C@H]3[C@H]1CC[C@H]2O` (some centres undefined), for which the Potency in experiment [1] is 4.68 µM (active). The Potency entry in experiment [2], in experiment [3], in experiment [4], in experiment [5], in experiment [6] and in [7] was “inactive” each time. Further, the Potency result in [8], in experiment [9], in experiment [10] and in [12] was “inactive” in each case. Besides, the activity (max response) in experiment [11] is -14.8%.
As to `O=C(Nc1cc2cc[nH]c2cn1)c1ccccc1`, the Potency in experiment [1] was 9.2 µM (active); in experiment [2], 5.9 µM (active); in [3], 13.2 µM (active); in experiment [4], 3.32 µM (active); in experiment [5], 2.96 µM (active); in experiment [6] it was 5.9 µM (active). In addition, the Potency is 14.8 µM (active) in [7], 3.72 µM (active) in experiment [8], 2.96 µM (active) in experiment [9] and 3.32 µM (active) in experiment [10].
As for `C=Cc1c(C)c2cc3nc(cc4[nH]c(cc5nc(cc1[nH]2)C(C)=C5CCC(=O)O)c(CCC(=O)OC)c4C)[C@@]1(C)C3=CC=C(C(=O)OC)[C@H]1C(=O)OC`, the Potency was 7.42 µM (active) in experiment [1]; 14.8 µM (active) in [2]; 13.2 µM (active) in experiment [3]; 14.8 µM (active) in [4]; 14.8 µM (active) in [7]. In addition, the Potency entry in [5], in [6], in [8], in [9] and in experiment [10] was “inactive” throughout.
Consider `COc1ccc2c(c1OC)C(=O)OC2[C@H]1c2c(cc3c(c2OC)OCO3)CCN1C` (some centres undefined), for which the Potency in experiment [1] was 23.5 µM (active); in experiment [2], 0.296 µM (active); in experiment [3], 0.332 µM (active); in [4], 0.148 µM (active); in [5], 0.469 µM (active); in experiment [6], 0.59 µM (active). For the same molecule, the Potency is 0.418 µM (active) in [7]; 0.235 µM (active) in [8]; 0.118 µM (active) in [9]; 0.187 µM (active) in [10]; 22.4 µM (active) in [11]; 25.1 µM (active) in experiment [12].
`Cc1cc(F)c(Nc2ncnc3cc(OCc4ccccc4)ccc23)cc1O`: in experiment [1], the Potency was 14.6 µM (active).
For `COc1ccc(Cn2ccc3ccc(C(=O)NO)cc32)cc1`, the Potency in experiment [1] was 20.6 µM (active) and 18.6 µM (active). Moreover, in [2], the Potency entry is “inactive”.
For `CC1(CO)CC(O)[C@]2(C(=O)O)CCC34CC3(C=CC3[C@]5(C)C(CC[C@]34C)C(C)(CO)[C@@H](O)[C@H](O)[C@@H]5O)C2C1` (some centres undefined), the Potency in [1] was 11.2 µM (active).
The same measure, in the same setting: next, `Cc1c(CN(C)C(=O)/C=C/c2cnc3c(c2)CCC(=O)N3)oc2ccccc12`: “inactive”; `CNc1cc(OC)c(C(=O)N[C@@H]2CCN(Cc3ccccc3)[C@@H]2C)cc1Cl`: 14.6 µM (active); `Nc1nc(NCC2CCC(CNS(=O)(=O)c3cccc4ccccc34)CC2)nc2ccccc12` (centres undefined): 2.31 µM (active).
For the molecule `Cc1c(-c2ccc3c(c2)OCO3)oc2ccc(C(O)C(C)O)cc12` (centres undefined), in experiment [1], the Potency is 12.8 µM (active).
The same measure, in the same setting: the result for `COc1cc2c(cc1OC)[C@@H]1[C@H](O)[C@@H](OC)C=C3CCN(C2)[C@H]31` reads 1.8 µM (active).
For the molecule `O=C(CCCCCCC(=O)Nc1cccnc1)NO`, the Potency in experiment [1] is 3.72 µM (active); in experiment [2], 20.9 µM (active); in experiment [3], 20.9 µM (active); in experiment [4] it was 18.7 µM (active); in experiment [5], 7.43 µM (active); in experiment [6] it was 7.43 µM (active). Also, the Potency in [7] was 8.33 µM (active); in [8] it was 8.33 µM (active); in experiment [9], 8.33 µM (active); in [10], 6.62 µM (active); in experiment [11], 12.6 µM (active).
Consider `COc1ccccc1-c1c[nH]c2ncc(-c3cncc(C(=O)N(C)C)c3)cc12`, for which the Potency in [1] is 1.84 µM (active).
Still for that read-out and setting: the result for `CN1CCN(C2=Nc3ccccc3Nc3ccc(OS(=O)(=O)C(F)(F)F)cc32)CC1` reads 20.6 µM (active).
Consider `NC(=O)c1ccc(-c2nc(-c3ccc4c(c3)OCO4)c(-c3ccccn3)[nH]2)cc1`, for which the Potency in [1] was 11.6 µM (active). Moreover, the Potency result in [2], in experiment [3], in experiment [4], in experiment [5], in experiment [6] and in experiment [7] was “inactive” in each case. Also, the Potency entry in [8], in experiment [9], in experiment [10] and in experiment [12] was “inactive” in each case. Also, the activity (max response) in experiment [11] is -5.02%.
With `CCCCCCCCCCCCCC#CC(=O)[C@@H]1COC(C)(C)N1C(=O)OC(C)(C)C`, the Potency result in experiment [1] is “inactive”.
The same measure, in the same setting: next, `CN(CCOc1ccc(-c2ccc3c(c2)OCO3)cc1C(C)(C)C)CC(=O)O`: 16.6 µM (active).
On to `Cc1cc(Nc2ncc3c(n2)N(C)C(=O)N(c2cc(NC(=O)c4cccc(C(F)(F)F)c4)ccc2C)C3)n(C)n1`, for which the Potency in [1] is 0.0295 µM (active); in experiment [2], 1.66 µM (active); in experiment [3], 1.18 µM (active); in experiment [4], 1.18 µM (active); in experiment [5], 16.6 µM (active); in experiment [6] it was 11.8 µM (active). Besides, the Potency was 5.9 µM (active) in experiment [7]; 0.469 µM (active) in experiment [8]; 0.372 µM (active) in [9]; 0.372 µM (active) in [10]; 0.355 µM (active) in experiment [11]; 1.26 µM (active) in experiment [12].
For the molecule `Nc1ccccc1NC(=O)c1ccc(CNC(=O)OCc2cccnc2)cc1`, the Potency in experiment [1] is 366 nM (active) and 468 nM (active); in experiment [2], 2.64 µM (active); in experiment [3], 1.66 µM (active); in experiment [4], 1.32 µM (active); in experiment [5] it was 2.35 µM (active); in experiment [6], 2.35 µM (active). For the same molecule, the Potency is 2.64 µM (active) in experiment [7]; 0.833 µM (active) in [8]; 0.743 µM (active) in [9]; 0.743 µM (active) in [10]; 11.2 µM (active) in experiment [11]; 2 µM (active) in [12].

The values are drawn from PubChem BioAssay (NCATS).
